Measured values published in PubChem BioAssay AID624288 (National Center for Advancing Translational Sciences (NCATS), 2012).
Among all 340,000 compounds or so, about 1,400 (0.41%) were called active. Entries that show only a call come without a potency. Inconclusive results (about 4%) are left out. The call rests on the fitted dose curve; cell line not stated here. Many of the other results were omitted from the sample, so actives are more common in it than they were.

assay: qHTS for Antagonists of gsp, the Etiologic Mutation Responsible for Fibrous Dysplasia/McCune-Albright Syndrome: qHTS; conditions: gsp-mutant cells, cAMP HTRF, 30 min; series mostly up to 76.9 µM; further: nearly all actives have a fitted effect of over 65% in size
Source text: McCune-Albright syndrome (MAS) is a rare disease caused by somatic mutations in Gsgsp), a widely expressed protein central in signal transduction from G-coupled protein receptors (GPCRs). The disease symptoms are diverse, owing to the fact that the patients are mosaics with varying degrees of tissue involvement. Greater than 90% of the mutations in Gs in MAS occur at the R201 position and are equally divided between R201H and R201C. The R201 residue is central in the intrinsic GTPase activity of Gs and the H and C mutations lead to loss of, or impairment of, the GTPase activity. The intrinsic GTPase activity is necessary to terminate the interaction between Gs and adenylate cyclase, and to terminate the cAMP-mediated signaling of the given GPCR pathway. Thus, these activating mutations lead to ligand-independent activation of GPCR pathways. The tissue phenotype is determined by the role of Gs in the function of a given cell, and excess Gs/cAMP signaling in that cell. For example, pituitary somatotrophs overproduce growth hormone in a growth hormone releasing hormone-independent fashion, and gigantism/acromegaly ensues. Skeletal stem cells in the bone marrow behave as if they are under constant parathyroid hormone stimulation and fail to differentiate into osteoblasts and osteocytes, and proliferate as immature osteogenic cells and lead to the marrow fibrosis of fibrous dysplasia of bone. The goal of this project is to identify molecules with inhibitory activity at gsp mutations that will not only allow for in-depth study of the underlying molecular and cellular pathophysiology, but also serve as compounds from which drugs to treat FD/MAS can be developed NIH Chemical Genomics Center [NCGC] NIH Molecular Libraries Probe Centers Network [MLPCN] MLPCN Grant: IRP-FT-DE-2011-01 Assay Submitter (PI): Michael Collins, NIDCR
1.#Seed 2000 cells/well in 6 ul DMEM 10% FBS, 1% Pen/Strep, 0.5 mg/ml G418 2.#Incubate 16-24 hr at 37C, 5% CO2, 95% humidity 3.#Aspirate leaving 1 ul residual volume 4.#Dispense 5 ul/well DPBS + 1 mM CaCl2, 0.5 mM MgCl2, 0.05% BSA, 0.005% Tween 20 5.#Aspirate leaving 2 ul residual volume 6.#Dispense 23 nl/well compounds in DMSO 7.#Dispense 1 ul/well 300 uM Ro-20174 in DMEM 10% FBS 8.#Incubate 30 min at 37C, 5% CO2, 95% humidity 9.#Dispense 1.5 ul/well HTRF reagent: cAMP-d2 in lysis buffer 10.#Dispense 1.5 ul/well HTRF reagent: anti-cAMP antibody-K in lysis buffer 11.#Incubate 30 min at room temperature 12.#Detect HTRF signal using EnVision plate reader
Potency means the concentration at half of the fitted maximal effect.

Row | SMILES | Potency
1 | COc1ccc(/C=C/C(=O)OCC(=O)N2CCN(S(=O)(=O)c3ccc(C)cc3C)CC2)cc1OC | inactive
2 | O=[N+]([O-])c1ccc(N=NNc2ccc([N+](=O)[O-])cc2)cc1 | inactive
3 | C=C(C)C(=O)Nc1cccc(C(C)=O)c1 | inactive
4 | Cc1nc2c(C(=O)NCc3ccc4c(c3)OCO4)c[nH]n2c(=O)c1Cc1ccccc1F | 28.2 µM (active)
5 | O=C1CC(c2ccccc2)C(c2ccccc2)=NN1 (stereo not drawn) | inactive
6 | O=C(Nc1cccc(Br)c1)c1ccc2snnc2c1 | inactive
7 | Oc1cccc(C2c3[nH]c4ccccc4c3CCN2Cc2cnn(-c3ccccc3)c2)c1 (stereo not drawn) | inactive
8 | NC(=O)c1ccc(N2CCCC2)nc1 | inactive
9 | Cc1ccc(-c2nn(-c3ccccc3)cc2/C=C2\SC(=S)N(CCCCCC(=O)O)C2=O)o1 | 15.8 µM (active)
10 | Cc1cc(NC(=O)c2cc3ccccc3o2)no1 | inactive
11 | O=c1c2ccccc2ncn1CCc1ccncc1 | inactive
12 | O=C(c1ccc(N2CCOCC2)c([N+](=O)[O-])c1)N1CCN(c2ccccc2F)CC1 | inactive
13 | O=C(/C=C/c1ccc(Cl)cc1Cl)c1cccnc1 | inactive
14 | COc1ccccc1C1/C(=C(/O)c2ccc(OC(C)C)cc2)C(=O)C(=O)N1c1cc(C)on1 (stereo not drawn) | 28.2 µM (active)
15 | COc1cc2c(cc1OC)C(Cc1cc(OC)c(OC)cc1[N+](=O)[O-])=NCC2 | inactive
16 | O=C(CCl)NNc1nc(-c2ccccc2)c2cc(Cl)ccc2n1 | inactive
17 | Cc1ccccc1OCC(=O)Nc1ccc2c(c1)ncn2C | inactive
18 | CCc1ccccc1NC(=O)c1ccc2snnc2c1 | inactive
19 | O=[N+]([O-])c1cc(Cl)cc(/C=N/NC(=S)Nc2cc(S(=O)(=O)N3CCOCC3)ccc2Cl)c1O | 50.1 µM (active)
20 | Cc1cc(N2C(=O)C(=O)/C(=C(/O)c3ccc(Cl)cc3)C2c2cccc(Br)c2)no1 (stereo not drawn) | inactive
21 | S=c1[nH]nc(-c2ccncc2)n1/N=C/c1ccccc1Cl | inactive
22 | COc1cccc(C(=O)Nc2nnc(S(=O)(=O)N3CCOCC3)s2)c1 | inactive
23 | CN(C)/N=C/c1cc(Cl)cc([N+](=O)[O-])c1O | inactive
24 | CC(=O)C12CC(C)=C(C)CC1CC1C3CCC4=CC(=O)CCC4(C)C3CCC12C (stereo not drawn) | inactive
25 | O=S(=O)(O)c1cc2onnc2c2ccccc12 | inactive
26 | CCN1C[C@@H]2[C@@H]3C(=O)N(Cc4ccccc4)C(=O)[C@@H]3[C@](C)(C1=O)N2C(=O)c1ccc(C(C)(C)C)cc1 | inactive

Row | SMILES | Potency
27 | COC(=O)Cn1nc(-c2ccccc2)c2cc(Cl)ccc21 | 31.6 µM (active)
28 | CCCCNC1(C#N)CCN(Cc2ccccc2)CC1 | inactive
29 | O=C(NNC1CC(=O)N(c2cccc(Cl)c2)C1=O)c1cccnc1 (stereo not drawn) | inactive
30 | CCN(CC)C(=O)c1sc(NC(=O)c2ccco2)c(C#N)c1C | inactive
31 | Cc1ccc(Nc2c(O)nc[nH]c2=O)cc1C | inactive
32 | CC(=O)OCCC(C)C | inactive
33 | c1ccc(-c2c[nH]c(-c3ccccc3)c2)cc1 | inactive
34 | Cc1ccc(C2=Nc3c(ccc4ccccc34)C(c3ccncc3)=NN2)cc1 | 31.6 µM (active)
35 | Cc1ccc2oc(=O)ccc2c1 | inactive
36 | O=C(Nc1ncc([N+](=O)[O-])s1)C1COc2ccccc2O1 (stereo not drawn) | 39.8 µM (active)
37 | O=C(COc1ccc(Cl)cc1[N+](=O)[O-])N1CCCCC1 | inactive
38 | CCOc1cc(C(=O)N(Cc2ccccc2)c2ccc(C)cc2)ccc1OCC(=O)N1CCOCC1 | inactive
39 | O=C(NCCc1ccccc1)c1cccc(NC(=O)c2ccccc2)c1 | inactive
40 | COc1ccccc1NC(=O)N(O)C1(C#N)CCCCC1 | inactive
41 | O=C(CCN1C(=O)/C(=C/c2cccs2)SC1=S)NNC(=O)c1cccc(O)c1 | 31.6 µM (active)
42 | Cc1ccc(NC(=O)Nc2cccnc2)cc1 | inactive
43 | CSc1ncccc1C(=O)Nc1nc2ccc(F)cc2s1 | 39.8 µM (active)
44 | CSCCC(NC(=O)COc1ccccc1)C(=O)N1CCN(c2cccc(C(F)(F)F)c2)CC1 (stereo not drawn) | inactive
45 | CCN(CC)CCCN1C(=O)C(=O)/C(=C(/O)c2c(C)nc3ccccn23)C1c1ccc(C)o1 (stereo not drawn) | inactive
46 | S=C(Nc1ccccc1)Nc1ccc2ccccc2c1 | inactive
47 | Cc1nn(-c2ccc([N+](=O)[O-])cc2)c(N)c1-c1ccccc1 | inactive
48 | Cc1nn(-c2ccccc2)c(C)c1NC(=O)CCl | inactive
49 | CCN1CCN(C(=O)c2ccc(CN(c3ccc(C)c(C)c3)S(C)(=O)=O)cc2)CC1 | inactive
50 | CC(=O)OC(C)C[N+](C)(C)C (stereo not drawn) | inactive
51 | CN(C(=O)c1ccc(NC(=O)Cc2cccc(NC(=O)C3CCN(C(=O)c4ccccc4)CC3)c2)cc1)C1CC1 | inactive
52 | Cc1nn(-c2ccccc2)c(C)c1NC(=O)COc1ccc(Cl)cc1Cl | 50.1 µM (active)

Row | SMILES | Potency
53 | O=C(Nc1ccc(NC(=O)c2ccc3c(c2)OCO3)cc1)c1cccc(Cl)c1 | inactive
54 | CC(=O)NCC(=O)NC1CCCc2c1cnn2-c1ccccc1F (stereo not drawn) | inactive
55 | CN(C(=O)c1cccc(NC(=O)Cc2ccc(NC(=O)C3CCN(C(=O)C4CCCCC4)CC3)cc2)c1)C1CCC1 | inactive
56 | CC1CN(Cc2ccccc2)C(=S)NC1=O (stereo not drawn) | inactive
57 | O=C(Nc1ccccc1)c1ccccc1NC(=O)C(F)(F)F | 31.6 µM (active)
58 | CC(C)Cn1cnc2c(SCc3ccc(Cl)cc3)nc(N)nc21 | inactive
59 | Cc1ccc(CS(=O)(=O)c2ncc(Cl)c(C(=O)Nc3nnc(C)s3)n2)cc1 | 31.6 µM (active)
60 | O=C(NCc1ccccc1)c1cccc(NC(=O)C2CCCCC2)c1 | inactive
61 | O=C1CC(c2ccccc2)C(=O)N2C(=O)CC(c3ccccc3)C(=O)N12 (stereo not drawn) | inactive
62 | COc1ccc(Cn2c(=O)sc3ccccc32)cc1OC | 11.2 µM (active)
63 | N#Cc1c(-c2ccccc2)nc(SCc2ccc([N+](=O)[O-])cc2)[nH]c1=O | inactive
64 | CCCCN1CC(COCc2ccccc2)OCCS1(=O)=O (stereo not drawn) | inactive
65 | Cc1cccc(CS(=O)(=O)c2ncc(Cl)c(C(=O)Nc3ccc(F)cc3)n2)c1 | 50.1 µM (active)
66 | CCCCN1CC(COc2ccccc2)Oc2cccc(F)c2S1(=O)=O (stereo not drawn) | inactive
67 | CC(=O)c1ccc(NC(=O)C(C)OC(=O)c2ccc(NS(=O)(=O)c3ccc4[nH]c(=O)[nH]c4c3)cc2)cc1 (stereo not drawn) | inactive
68 | O=C(NCc1cccc(C(F)(F)F)c1)c1cccc(S(=O)(=O)N2CCN(Cc3ccccc3)CC2)c1 | inactive
69 | O=C(CC(O)(C(F)(F)F)C(F)(F)F)Nc1ccc(Cl)c(Cl)c1 | 7.08 µM (active)
70 | Cc1nc2ccc(NC(=O)c3cccc(S(=O)(=O)N4CCOCC4)c3)cc2s1 | inactive
71 | COc1ccc2sc(-c3ccc(N(C)C)cc3)c(C#CCO)c2c1 | inactive
72 | Cc1ccccc1OCC(=O)Nc1ccc(N2CCN(C(=O)C(C)C)CC2)c(Cl)c1 | 31.6 µM (active)
73 | Cc1ccc(/C=C2\SC(=S)N(CCC(=O)Nc3ccc(O)cc3)C2=O)cc1 | inactive
74 | CC(=NNC(=S)N1CCCCCC1)c1ccccn1 | inactive
75 | Cn1c2ccccc2c(=O)c2c(=O)n(Cc3ccco3)c(COc3ccccc3)nc21 | inactive
76 | Cc1ccc(C(=O)OCC(=O)N2CCCCCC2)cc1S(=O)(=O)N1CCOCC1 | inactive
77 | O=c1c(-c2ccc3c(c2)OCCO3)c(C(F)(F)F)oc2cc(O)cc(O)c12 | 39.8 µM (active)
78 | Cc1ccccc1OCC(=O)Nc1ccc(S(=O)(=O)N2CCOCC2)cc1 | inactive

Row | SMILES | Potency
79 | Cc1nn2cc(-c3ccc(Cl)cc3)cnc2c1Br | 8.91 µM (active)
80 | CC(=O)Nc1ccc(S(=O)(=O)N2CCN(CCCOc3cc(C)ccc3C)CC2)cc1 | 31.6 µM (active)
81 | COc1ccc(-n2cnnc2SCC(=O)Nc2cccc(S(N)(=O)=O)c2)cc1 | inactive
82 | COc1ccc(OC)c(Cc2cnc3nc(N)nc(N)c3c2C)c1 | inactive
83 | Cc1cc(NC(=O)COc2ccc([N+](=O)[O-])cc2)no1 | inactive
84 | COc1ccc(S(=O)(=O)N2C[C@H]3CON(C)[C@H]3C[C@H]2c2cccc(Br)c2)cc1 | inactive
85 | O=C1OC(Oc2ccc(Br)cc2)(c2ccccc2)c2ccccc21 (stereo not drawn) | inactive
86 | COc1ccc(CCNC(=O)COc2cc(C)cc3oc(=O)c(C)c(C)c23)cc1OC | inactive
87 | CC1(C)N=C(N)NC(Nc2ccc(Cl)cc2)=N1 | inactive
88 | O=C(Nc1nncs1)c1cccc(S(=O)(=O)N2CCCCC2)c1 | inactive
89 | O=C(O)C(CCc1ccccn1)c1ccccc1 (stereo not drawn) | inactive
90 | NC(=O)c1ncn([C@@H]2O[C@H](CN=C3NS(=O)(=O)c4ccccc43)[C@@H](O)[C@H]2O)n1 | inactive
91 | Cc1cccc(CSc2nnc(Cn3c(=O)sc4ccccc43)n2C)c1 | inactive
92 | CCOc1ccc2c(c1)C(c1ccc(C)cc1)=NNC(c1ccc(C)cc1)=N2 | inactive
93 | C=CC(=O)Nc1ccc(Nc2ccnc(Nc3ccc(N4CCN(C)CC4)cc3)n2)cc1 | inactive
94 | O=C(O)C(=Cc1ccccc1[N+](=O)[O-])c1ccccc1 | inactive
95 | CCOC(=O)N1CCN(C(=O)CN(c2ccc(C)c(C)c2)S(=O)(=O)c2ccccc2)CC1 | inactive
96 | CNc1nc(=O)n(C2CCCO2)cc1C (stereo not drawn) | inactive
97 | O=C(CCNC(=O)c1ccccc1)Nc1nc2ccccc2s1 | inactive
98 | O=C(c1cccc(F)c1)N1CCN(c2ccc([N+](=O)[O-])c3cccnc23)CC1 | 39.8 µM (active)
99 | CN1CCOC1c1ccc(C2OCCN2C)cc1 (stereo not drawn) | inactive
100 | CC/C(=C\c1ccc(Cl)cc1)c1ccncc1 | inactive
101 | COc1cc(C2c3cc4c(cc3C(O)C3COC(=O)C23)OCO4)cc(OC)c1OC (stereo not drawn) | inactive
102 | COc1ccc(CNC(=O)CN2C(=O)c3ccccc3S2(=O)=O)cc1 | inactive
103 | COc1cccc(C(=O)OCC(=O)c2[nH]c(C)c(C(C)=O)c2C)c1 | inactive
